Experiment [1] deals with Cytochrome P450 3A7 (Homo sapiens) (UniProt P24462). Briefly: Cytochrome P450 family 3 subfamily A member 7 (CYP3A7) small molecule antagonists: luciferase biochemical qHTS assay (AID 1963596). Also: % is scaled to controls: 0 for no effect and ±100 for the full control effect; nearly all actives have a fitted effect of over 40% in size. The method, boiled down:
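Recombinant CYP3A7 P450-Glo luminescent assay: enzyme-proluciferin substrate mix preincubated with compound 10 min at room temperature, reaction started with NADPH regeneration system for 1 h. Luciferin detected by luminescence; ketoconazole as positive control.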
For orientation: In qHTS, concentration-response curves come from the screen itself.

Experiment [2] can be described thus: Viability qHTS for spleen associated tyrosine kinase inhibitor (SYKi) naive MV4-11 cells (AID 1963823). Also: nearly all actives have a fitted effect of over 40% in size. Also: potency is read from the fitted curve at half-maximal effect. The method, boiled down:
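Compounds were dispensed acoustically onto plates, MV4-11 cells (SYKi-naive) added at 500 per well, and plates incubated 72 hr at 37 C. CellTiter-Glo was added and luminescence measured after 10 min.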

Experiment [3] can be described thus: Viability qHTS for spleen associated tyrosine kinase inhibitor (SYKi) drug resistant MV4-11 cells (AID 1963824). Also: nearly all actives have a fitted effect of over 35% in size. Also: potency is read from the fitted curve at half-maximal effect. The method, boiled down: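 CellTiter-Glo luminescence, read 10 min after reagent addition, reports viability after a 72 hr compound exposure. Cells are an MV4-11 line made resistant to SYK inhibition, seeded at 500 per well onto compound-containing plates.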

Experiment [4] can be described thus: Quantitative highthroughput screen to assess conditional lethalithy of NOMO1 cells grown in RPMI1640 with untreated serum (RPMI+s) (AID 1963876). Also: nearly all actives have a fitted effect of over 35% in size. Also: potency is read from the fitted curve at half-maximal effect.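 As to Viability: 100% = DMSO wells and 0% = empty wells without cells.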 The method, boiled down: (§1)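 Each medium arm—HPLM with 10% dialyzed FBS, or RPMI1640 with 5 mM glucose and 10% untreated or dialyzed FBS—was screened against an 11-point, 3-fold compound titration for 48 h at 37 °C, with CellTiter-Glo luminescence as endpoint.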

A short description of experiment [5]: Quantitative highthroughput screen to assess conditional lethalithy of NOMO1 cells grown in RPMI1640 with dialyzed fetal bovine serum (RPMI+ds) (AID 1963877). Also: nearly all actives have a fitted effect of over 30% in size. Also: potency is read from the fitted curve at half-maximal effect.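 As to Viability: series mostly up to about 46 µM; 100% = DMSO control wells and 0% = empty wells.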 The method, boiled down:
as §1

Experiment [6] can be described thus: Quantitative highthroughput screen to assess conditional lethalithy of NOMO1 cells grown in Human Plasma-Like Medium with dialyzed fetal bovine serum (HPLM+ds) (AID 1963878). Also: nearly all actives have a fitted effect of over 35% in size. Also: potency is read from the fitted curve at half-maximal effect.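 As to Viability: 100% = DMSO wells and 0% = empty wells on each plate.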 The method, boiled down:
as §1

Experiment [7] is described as follows: Quantitative highthroughput screen to assess conditional lethalithy of P12 Ichikawa cells grown in Human Plasma-Like Medium with dialyzed fetal bovine serum (HPLM+ds) (AID 1963879). Also: nearly all actives have a fitted effect of over 35% in size. Also: potency is read from the fitted curve at half-maximal effect. As to Viability: series mostly up to about 46 µM. As to conditions: Potency: viability. The method, boiled down: as §1
Experiment [8] in a line: Quantitative highthroughput screen to assess conditional lethalithy of P12 Ichikawa cells grown in RPMI1640 with dialyzed fetal bovine serum (RPMI+ds) (AID 1963880). Also: nearly all actives have a fitted effect of over 35% in size. Also: potency is read from the fitted curve at half-maximal effect.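 As to Viability: 100% = DMSO wells and 0% = empty wells on each plate.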 The note with it: Potency: P12-Ichikawa viability. The method, boiled down:
as §1

Experiment [9] in a line: Quantitative highthroughput screen to assess conditional lethalithy of P12 Ichikawa cells grown in RPMI1640 with untreated serum (RPMI+s) (AID 1963881). Also: nearly all actives have a fitted effect of over 35% in size. Also: potency is read from the fitted curve at half-maximal effect.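 As to Viability: series mostly up to about 46 µM; 100% = DMSO wells and 0% = empty wells without cells.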 As to conditions: Potency: viability. The method, boiled down: as §1
Experiment [10] in a line: Quantitative highthroughput screen to assess conditional lethalithy of SEM cells grown in Human Plasma-Like Medium with dialyzed fetal bovine serum (HPLM+ds) (AID 1963882). Also: nearly all actives have a fitted effect of over 35% in size. Also: potency is read from the fitted curve at half-maximal effect. As to Viability: series mostly up to about 46 µM. The method, boiled down:
as §1

Experiment [11] is described as follows: Quantitative highthroughput screen to assess conditional lethalithy of SEM cells grown in RPMI1640 with unreated serum (RPMI+s) (AID 1963883). Also: nearly all actives have a fitted effect of over 35% in size. Also: potency is read from the fitted curve at half-maximal effect.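 As to Viability: 100% = DMSO wells and 0% = empty wells without cells.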 The method, boiled down:
as §1

Experiment [12] can be described thus: Quantitative highthroughput screen to assess conditional lethalithy of SEM cells grown in RPMI1640 with dialyzed fetal bovine serum (RPMI+ds) (AID 1963884). Also: nearly all actives have a fitted effect of over 35% in size. Also: potency is read from the fitted curve at half-maximal effect.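 As to Viability: series mostly up to about 46 µM; 100% = DMSO control wells and 0% = empty wells without cells.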 The method, boiled down: as §1
Experiment [13] can be described thus: Cellular viability qHTS for adrenocortical cancer (ACC) cell line SW-13 (AID 1963989). Also: nearly all actives have a fitted effect of over 65% in size. Also: potency is read from the fitted curve at half-maximal effect.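 As to activity (max response): cells grown in serum-free medium with ITS supplement; % is scaled to controls: 0 for no effect and ±100 for the full control effect.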 The note with it: SW-13 ACC cells viability, CellTiter-Glo, 48 h; activity (max response): hits give low values. The method, boiled down: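 SW-13 cells in ITS-supplemented serum-free DMEM were plated overnight, then exposed for 48 h at 37C to compound titrations (up to 46 uM final). Viability was read by CellTiter-Glo luminescence; four-parameter logistic fits gave IC50 and efficacy.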

Experiment [14] in a line: Cellular viability qHTS for adrenocortical cancer (ACC) cell line NCI-H295R (AID 1963990). Also: nearly all actives have a fitted effect of over 60% in size. Also: potency is read from the fitted curve at half-maximal effect. The method, boiled down: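 Luminescent ATP read-out (CellTiter-Glo, 20 min RT) after 48 h drug exposure of NCI-H295R cells; a titration up to 46 uM final. Data normalized to doxorubicin (100% inhibition) and DMSO (0%); 4-parameter fit gives IC50, max response.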

Where “and” joins values, the source holds several entries; their conditions need not be identical. Identical values can stand only once. Inconclusive results are not listed. Values without a mark were called inactive. Calls of active or inactive are those of the source. Calls follow the shape of the dose curve; as a rule, active = well fitted curve in the direction sought with a large enough effect; inconclusive = small, poorly fitted or top-dose-only effect, or another doubt; inactive = no such curve, though single readings can be large; an effect the other way counts as inactive or inconclusive.

Cytochrome P450 3A7 (Homo sapiens), sequence (P24462 whole entry, looked up): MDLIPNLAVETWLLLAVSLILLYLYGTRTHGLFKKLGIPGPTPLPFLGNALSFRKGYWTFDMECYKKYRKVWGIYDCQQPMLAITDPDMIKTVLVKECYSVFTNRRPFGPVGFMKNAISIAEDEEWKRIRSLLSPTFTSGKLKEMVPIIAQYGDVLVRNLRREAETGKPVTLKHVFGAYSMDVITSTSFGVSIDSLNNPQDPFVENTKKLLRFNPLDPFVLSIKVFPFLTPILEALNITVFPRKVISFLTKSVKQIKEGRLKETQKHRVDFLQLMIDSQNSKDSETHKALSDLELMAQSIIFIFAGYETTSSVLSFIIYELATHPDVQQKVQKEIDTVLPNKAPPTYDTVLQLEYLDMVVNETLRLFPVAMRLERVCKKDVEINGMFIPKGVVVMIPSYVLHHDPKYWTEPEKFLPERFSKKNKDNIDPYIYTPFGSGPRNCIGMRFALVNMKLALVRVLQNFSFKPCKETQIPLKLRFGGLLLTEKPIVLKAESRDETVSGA

For `CN[C@H](CNC(=O)N1CCC[C@@H]([C@@H](OCCNC(=O)OC)c2cccc(Cl)c2)C1)C[C@H]1CCCOC1`, the Potency result in experiment [1], in experiment [2] and in experiment [3] was “inactive” each time.

With `C1Cc2[nH]nc(-c3nn[nH]n3)c2C1`, the Potency entry in [1], in [2], in [3], in [4], in experiment [5] and in [6] was “inactive” in each case. Moreover, the Potency entry in [7], in experiment [8], in experiment [9], in experiment [10], in experiment [11] and in [12] was “inactive” in each case. Further, in [14], the Potency result is “inactive”. The activity (max response) in experiment [13] was 1.5%.

`CN1CCN(c2c(F)cc3c(=O)c(C(=O)O)cn(CCF)c3c2F)CC1`: the Potency result in experiment [1], in experiment [2], in experiment [3], in experiment [4], in experiment [5] and in experiment [6] was “inactive” each time. For the same molecule, the Potency entry in [7], in experiment [8], in experiment [9], in [10], in experiment [11] and in [12] was “inactive” in each case. Moreover, the activity (max response) in experiment [13] was -1.49%.

As for `O=C(O)c1cccc(S(=O)(=O)N2CCc3ccccc3C2)c1`, the Potency result in experiment [1], in experiment [2] and in [3] was “inactive” throughout.

Regarding `CCn1c2ccccc2c2cc(Nc3ccnc(NCCCN4CCOCC4)n3)ccc21`, the Potency entry in experiment [1] is “inactive”. Besides, the Potency in experiment [2] is 2.31 µM (active); in experiment [3] it was 2.59 µM (active).

In the case of `CN(C)S(=O)(=O)c1ccc(NC(=S)N2CCC(C(O)(c3ccccc3)c3ccccc3)CC2)cc1`, in experiment [1], the Potency entry is “inactive”. In addition, the values for the Potency in experiment [2] and in [3] were 16.4 µM (active) and 18.4 µM (active), respectively.

For `O=C(O)CC1CCC(c2ccc(-c3ccc4nc(C(=O)NCc5ccc(OC(F)(F)F)cc5)cn4c3)cc2)CC1` (stereo not drawn), the Potency result in [1], in [2] and in experiment [3] was “inactive” in each case.

Regarding `Nc1ccn([C@@H]2CS[C@H](CO)O2)c(=O)n1`, the Potency entry in experiment [1], in experiment [2], in experiment [3], in experiment [4], in experiment [5] and in experiment [6] was “inactive” throughout. The Potency result in experiment [7], in experiment [8], in experiment [9], in experiment [10], in experiment [11] and in experiment [12] was “inactive” in each case. Further, the activity (max response) in [13] was 7.41%.

As for `COC(=O)[C@H](CC1C=NC=N1)NCC12CC3CC(CC(C3)C1)C2` (stereo partly drawn), the Potency result in experiment [1], in [2] and in experiment [3] was “inactive” throughout.

In the case of `Cn1c(N2CCCCS2(=O)=O)nc(C(=O)NCc2ccc(F)cc2)c(O)c1=O`, the Potency result in experiment [1], in experiment [2], in experiment [3], in [4], in experiment [5] and in experiment [6] was “inactive” each time. The Potency entry in experiment [7], in experiment [8], in experiment [9], in experiment [10], in [11] and in [12] was “inactive” in each case.

For `N[C@@H](CC(=O)Nc1ccc(Oc2cc(F)c(F)cc2Br)cc1)C(=O)O`, the Potency result in experiment [1], in [2] and in experiment [3] was “inactive” throughout.

Turning to `O=C(Nc1cccnn1)N1CCN(c2nccc(-c3ccc(F)c(F)c3)n2)CC1`, the Potency entry in experiment [1], in experiment [2] and in experiment [3] was “inactive” in each case.

Turning to `CCNC(=O)Nc1ccc(-c2nc3c(c(N4CCOC[C@@H]4C)n2)CCN(c2ncccn2)C3)cc1`, the Potency result in experiment [1] is “inactive”. The Potency in experiment [2] was 0.13 µM (active); in [3], 0.164 µM (active).

`COC[C@H](NC(=O)c1cnc(C)s1)C(=O)N[C@@H](COC)C(=O)N[C@@H](Cc1ccccc1)C(=O)[C@@]1(C)CO1`: in experiment [1], the Potency entry was “inactive”. The Potency in experiment [2] is 0.0661 µM (active); in [3], 0.0833 µM (active); in experiment [4] it was 0.469 µM (active); in experiment [5] it was 0.469 µM (active); in [6] it was 0.332 µM (active); in experiment [7], 0.235 µM (active). Also, the Potency in experiment [8] is 0.235 µM (active); in experiment [9] it was 0.264 µM (active); in experiment [10] it was 0.0935 µM (active); in experiment [11], 0.0833 µM (active); in experiment [12], 0.0833 µM (active); in [13], 0.316 µM (active). In [14], the Potency was 0.282 µM (active).

For `CN(c1ccc(NC(=O)Nc2ccccc2)cc1)S(=O)(=O)c1cnn(-c2ccc(F)cc2)c1`, in experiment [1], the Potency result is “inactive”. For the same molecule, the Potency in experiment [2] is 16.4 µM (active); in [3], 23.1 µM (active).

For the molecule `O=C(O)c1cn(-c2ccc(F)cc2)c2cc(N3CCNCC3)c(F)cc2c1=O`, the Potency entry in experiment [1], in experiment [2], in experiment [3], in [4], in experiment [5] and in [6] was “inactive” each time. Also, the Potency result in experiment [7], in experiment [8], in experiment [9], in [10], in experiment [11] and in experiment [12] was “inactive” each time. Besides, in experiment [13], the activity (max response) was -4.38% and 8.16%.

As for `CN(C)CCc1c[nH]c2ccc(C[C@H]3COC(=O)N3)cc12`, the Potency entry in experiment [1], in experiment [2], in experiment [3] and in experiment [14] was “inactive” throughout. For the same molecule, the Potency in experiment [4] is 16.6 µM (active); in experiment [5], 20.9 µM (active); in [6], 13.2 µM (active); in experiment [7], 7.43 µM (active); in [8], 10.5 µM (active); in experiment [9], 10.5 µM (active). Also, the Potency was 9.35 µM (active) in experiment [10], 4.69 µM (active) in experiment [11] and 9.35 µM (active) in experiment [12]. Further, the activity (max response) in [13] is 12.9%.

For the origin of these results see PubChem BioAssay (NCATS).
